Assay outcomes (PubChem BioAssay)
A1 inhib: inhibitors of A1 | MEF A1-2A-BIM cells, caspase-Glo luminescence, 3 h; percent of clofoctol signal, DMSO as zero | caspase activation, % (test concentration not listed) | 21,000 tested, 0.51% active;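 active means most replicate scores above 10, or exactly half above 10 with mean activity above 10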;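 further: effector caspase 3 and 7 activity cleaving a DEVD luciferin substrate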
BJeLR viability: compounds reducing viability of BJeLR cells; BJeLR fibroblasts viability, CellTiterGlo ATP luminescence, 48 h; HRASV12, hTERT and SV40 LT/ST transformed; viability loss activity score, % (concentration not given with the values); 30,000 tested, 0.64% active; AID 2275; in the data active means viability loss activity score above about 50%;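 further: higher score means fewer live cells and less ATP luminescence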
Starred values were filed as active, the others as inactive; / = not tested or not shown. This is a sample that favours compounds with a hit; in the whole collection about 0.9% have one here.

SMILES	A1 inhib	BJeLR viability
COc1cccc2c1C(=O)c1ccc3c(c1C2=O)C(=O)CC(C)(O)C3 (stereo unspecified)	-1	0
Cc1cc(C)c(C(=O)C/C(=N/O)C(F)(F)F)c(=O)[nH]1	/	-5
O=C1C(c2c(O)[nH]c3ccccc23)=Nc2ccccc21	-2	6
C=C(C)C(=O)O[C@H]1[C@H]2C(=C)C(=O)O[C@@H]2C[C@@H](C)/C=C/C(=O)[C@](C)(O)[C@@H]1OC(C)=O	2	59*
Cc1ccc(Cl)cc1N(C)C(=O)c1cc2c(C)nc3ccccc3c2o1	/	-3
COC(=O)Cn1c(=O)c2c(nc3n2CCN3c2ccccc2)n(C)c1=O	37*	-3
CCOC(=O)c1ccc(Nc2cc(C)nc(C)c2C(=O)OCC)cc1	/	1
CC(=O)O[C@@]1(C)[C@@H]2CC(=C(C)C)C(=O)C[C@@]2(C)CC[C@H]1OC(=O)C1(C)OC1C (stereo partly specified)	0	54*
Cc1ccc(C(=O)Oc2ccc(/C=N/c3cccs3)cc2)cc1	/	-3
O=C(NCC1CCCO1)c1ccc2c(c1)sc1nc(-c3ccccc3)cn12 (stereo unspecified)	-1	1
CC(C)c1ccc2c(c1)CCC1[C@](C)(C(=O)O)CCC[C@]21C (stereo partly specified)	0	2
O=C(NCc1ccccn1)c1cc(Sc2ccc(F)cc2)nc2ccccc12	/	1
O=C1/C(=C\c2ccccn2)Cc2ccccc21	/	-5
O=C(CSc1nc2ccccc2o1)OCc1ccccc1	0	2
CC1(C)CC(=O)c2sc(Nc3nc4c(F)cccc4s3)nc2C1	/	12
COc1cccc(NC(=O)Cn2ncc3c4ccccc4n(Cc4ccccc4)c3c2=O)c1	17*	3
COc1cc2ncnc(Nc3cccc(Br)c3)c2cc1OC	3	2
COc1cc2ncnc(Nc3cccc(O)c3)c2cc1OC	12*	-4
CCOc1cc2c(cc1/C=C1\NC(=O)N(Cc3ccccc3)C1=O)OCO2	/	-2
Cc1nc2nc(SCC(=O)NC3CCCC(C)C3C)nn2c(C)c1Cc1ccccc1Cl (stereo unspecified)	/	-1
CCN1c2ccccc2NC1SCC(=O)Nc1ccc(Cl)cc1 (stereo unspecified)	/	-5
Cc1cccc(OCC(=O)Nc2ccc3nc(N4CCCCC4)cc(C)c3c2)c1	/	1
CC1=C(C(=O)OCc2ccccc2)C(c2cccc(O)c2)C2=C(CC(c3ccccc3)CC2=O)N1 (stereo unspecified)	2	-4
COc1ccc(-c2c(C)nn3c(N4CCc5ccccc54)cc(C)nc23)cc1OC	/	4
CC1OC(OC2C(CO)OC(OC(=O)[C@]34CCC(C)(C)CC3C3=CCC5[C@@]6(C)CC[C@H](OC7OC(C)C(OC8OCC(O)(COC9OCC(O)C(OC%10OCC(OC%11OCC(O)(CO)C%11O)C(O)C%10O)C9O)C8O)C(O)C7O)C(C)(C)C6CC[C@@]5(C)[C@]3(C)CC4)C(O)C2O)C(O)C(O)C1O (stereo partly specified)	12*	4
SMILES	A1 inhib	BJeLR viability
C[C@@H]1O[C@@H](O[C@H]2[C@H](O[C@H]3CC[C@@]4(C)C(CC[C@]5(C)C4CC=C4[C@@H]6CC(C)(C)CC[C@]6(C(=O)O[C@@H]6O[C@H](CO[C@@H]7O[C@H](CO)[C@@H](O)[C@H](O)[C@H]7O)[C@@H](O)[C@H](O)[C@H]6O)CC[C@]45C)[C@]3(C)CO)OC[C@H](O)[C@@H]2O)[C@H](O)[C@H](O)[C@H]1O (stereo partly specified)	0	-4
CCOc1ccc(NC(=O)[C@H](C(C)CC)N2Cc3ccccc3C2=O)cc1 (stereo partly specified)	/	6
CC1(C)CC[C@]2(C(=O)OC3OC(CO)C(O)C(O)C3O)CC[C@]3(C)C(=CCC4[C@@]5(C)CC[C@H](OC6OC(C(=O)O)C(O)C(O)C6O)C(CO)(CO)C5CC[C@]43C)[C@@H]2C1 (stereo partly specified)	2	133*
CC1(C)CC(=O)C=C(Sc2nc3ccccc3o2)C1	2	76*
CCC(=O)n1nc(-c2ccccc2)nc1NCc1ccco1	/	-8
CCN1CCCC1CNC(=O)c1ccc2c(c1)sc1nc(-c3ccc(C)cc3)cn12 (stereo unspecified)	8	95*
C=C1C(=O)O[C@H]2C1C[C@@H](OC(C)=O)[C@@]1(C)[C@@H](OC(C)=O)C[C@@H](OC(C)=O)C(=C)[C@H]21 (stereo partly specified)	-1	28
COc1cccc2c1C(c1ccc3c(c1O)C(=O)CC(C)C3O)OC2=O (stereo unspecified)	1	1
O=C(O)CSc1c2c(nc3cc(C(=O)NCc4cccs4)ccc13)CCCC2	/	-8
O=C(SC1=NCCS1)c1cccc(Cl)c1	/	0
CC(=O)Nc1ccc(Nc2ncnc3c2c(-c2ccccc2)cn3-c2cccc(C)c2)cc1	-1	-6
C=C(C(=O)O[C@H]1C[C@]2(C)C(C(C=O)CC[C@H]2O)[C@H]2OC(=O)C(=C)[C@H]12)C(O)CO (stereo partly specified)	0	-2
O=C(NCc1ccccc1)c1ccc2nc3ccccc3c(=O)n2c1	/	0
O=C(CCn1c(SCc2ccc(F)cc2)nc2c(sc3ccccc32)c1=O)NCC1CCCO1 (stereo unspecified)	/	-2
Cc1cc(NC(=O)c2ccc3c(c2)NC(=O)c2ccccc2S3)ccc1Br	15*	17
Cc1ccc(NC(=O)CSc2nc3c(sc4ccccc43)c(=O)n2CC2CCCO2)cc1C (stereo unspecified)	33*	1
CC(C)c1c(O)ccc2c1CCC1C(C)(C)CCC[C@]21C (stereo partly specified)	43*	5
CCc1ccc(Nc2cc(C(=O)NCC(OC)OC)c3ccccc3n2)cc1	/	-1
